# Screen size: about 2,100 compounds; about 1,100 (52%) were called active. Not shown: some 27% with an inconclusive outcome. So high a share suggests a set chosen from earlier hits. Some of the results follow. A number with no mark means an inactive call. Calls come from the whole dose curve; as a rule, active = well fitted inhibition curve with a large enough effect; inconclusive = small, poorly fitted or top-dose-only effect; inactive = no such curve, though single readings can be large or run the other way.
# Target: DNA dC->dU-editing enzyme APOBEC-3G (Homo sapiens) (UniProt Q9HC16)
# Sequence (Q9HC16 whole entry, looked up): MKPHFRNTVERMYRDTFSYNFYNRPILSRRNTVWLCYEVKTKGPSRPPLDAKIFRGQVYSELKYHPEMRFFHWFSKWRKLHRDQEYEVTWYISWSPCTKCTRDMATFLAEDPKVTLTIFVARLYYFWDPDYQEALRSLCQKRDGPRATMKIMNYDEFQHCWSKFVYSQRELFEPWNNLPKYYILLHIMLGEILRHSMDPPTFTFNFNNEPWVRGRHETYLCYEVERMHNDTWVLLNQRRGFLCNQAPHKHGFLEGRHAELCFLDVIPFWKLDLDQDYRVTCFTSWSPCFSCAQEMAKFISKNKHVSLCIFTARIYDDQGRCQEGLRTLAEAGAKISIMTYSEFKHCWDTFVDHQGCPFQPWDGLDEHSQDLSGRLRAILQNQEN
# Experiment: qHTS for inhibitors of Vif-A3G interactions: Cherry picks counterscreen;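 note: hits raise yellow fluorescence by blocking Vif-driven A3G-eYFP degradation; nearly all actives have a fitted effect of over 70% in size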;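 for max response: max response given as percent of control signal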
# Conditions: HeLa A3G-eYFP + Vif (tagged APOBEC3G with the HIV-1 protein that degrades it), eYFP fluorescence, 24 h
# Outline: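 Readout is eYFP fluorescence (488 nm excitation, 500-530 nm emission) measured on Acumen Explorer after 24 h compound exposure, several concentrations, at 37 deg C. Cells: HeLa stably co-expressing Vif and C-terminally eYFP-tagged A3G; MG132 positive control.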
# Potency is the fitted concentration of half-maximal effect.
Compound,Potency,max response [%]
O=C(Nc1nc2c(F)cccc2s1)c1ccc([N+](=O)[O-])o1,,-8.08
Cc1cc(/C=C/c2ccnc3ccccc23)ccc1N,18.4 µM (active),
N#C/C(=C\c1ccc(N2CCCCC2)o1)C(N)=O,15.8 µM (active),
CNCC(O)Cn1c2c(c3ccccc31)CCCC2 (configuration not stated),,20.6
COc1ccc(Nc2nc3cc(C)ccc3cc2C#N)cc1,18.4 µM (active),
Cc1ccc(-c2cc(NC=O)c3ncc(-c4cnn(C)c4)n3c2)cc1,3.14 µM (active),
O=c1c2ccccc2sc2ccc(NCCCN3CCOCC3)cc12,23.1 µM (active),
Cc1ccc(N=C2NC(=O)/C(=C/c3cn(C)c4ccccc34)S2)cc1C,17.7 µM (active),
COc1ccc(OC)c(Nc2ncnc3c2cnn3-c2cccc(Cl)c2)c1,7.31 µM (active),
Nc1ccccc1/C=C/c1ccnc2ccccc12,16.4 µM (active),
CCNc1cc(N2CCN(C3CCCCC3)CC2)c2noc3c2c1C(=O)c1ccccc1-3,7.31 µM (active),
CCS(=O)(=O)c1nn2c(N)c(/C=C3/C=CC(=O)C(OC)=C3)c(=O)nc2s1,,52.9
Cc1ccc(-c2nc(-c3cc4cccc(OCc5cccc(F)c5)c4oc3=O)no2)cc1,23.1 µM (active),
CCN(CC)c1ccc(/C=C/c2cc(-c3ccccc3)c3ccccc3n2)cc1,1.98 µM (active),
Cc1cc(C)n2nc(C(=O)N/N=C/c3c4ccccc4cc4ccccc34)nc2n1,15.8 µM (active),
O=C(O)c1ccc(N/N=C/C(Br)=C/c2ccccc2)cc1,,24.8
COCCCNC(=S)N/N=C/c1cccc(OC)c1O,,7.9
COC(=O)c1sccc1NC(=S)Nc1cc(C)cc(C)c1,,5.75
CC(C)(C)C(=O)c1sc2nc(-c3cccs3)cc(C(F)(F)F)c2c1N,0.731 µM (active),
Cc1ccc(/C=C/c2ccc(N(C)C)cc2)[n+](C)c1,17.7 µM (active),
CCCN1C(=O)/C(=C/C=C2\N(CC)c3ccccc3C2(C)C)SC1=S,1.58 µM (active),
Cc1cc(NC(=O)/C(C#N)=C\c2ccc(-c3ccc(SC(F)F)cc3)o2)n(-c2ccccc2)n1,2.59 µM (active),
COc1ccc(NC(=O)C2(C)Cc3c(-c4cccc(NC(C)=O)c4)ccnc3O2)cc1 (configuration not stated),1.77 µM (active),
COc1ccc(C2=NOC(C(=O)NCc3ccc(F)cc3)C2)cc1 (configuration not stated),,-20.8

Compound,Potency,max response [%]
Cc1ccc(/C=N/NC(=O)c2nc3nc(C)cc(C)n3n2)cc1,,-10.8
NNC(=S)Nc1c(F)cc(F)cc1Br,,-0.636
Cc1c(NC(=O)c2csc3c2CCCC3)c(=O)n(-c2ccccc2)n1C,,-8.09
CC(=O)N/N=C/c1cc(C(C)(C)C)cc(/C=N/NC(C)=O)c1O,20.6 µM (active),
CCOC(=O)c1c(NC(=O)CSc2nc3ccc(OC)cc3[nH]2)sc2c1CC(C)(C)NC2(C)C,,-23
COc1cccc(-c2cnc3c(NC=O)cc(-c4cc(OC)c(OC)c(OC)c4)cn23)c1,9.94 µM (active),
Cc1cc(N2CCN(C)CC2)ccc1NC(=O)c1c2c(nc3ccccc13)CCN(Cc1ccccc1)C2,,4.5
COc1ccc(C(=O)c2sc3nc4c(c(C(F)(F)F)c3c2N)CN(C(C)=O)CC4)cc1OC,18.4 µM (active),
COc1cc(/C=C(/C#N)c2nc3ccccc3[nH]2)ccc1OC(=O)c1ccco1,,51.6
Cc1ccc(C(=O)N/C(=C/c2ccc(-c3ccc([N+](=O)[O-])cc3)o2)C(=O)NCCCN(C)C)cc1,15.8 µM (active),
O=[N+]([O-])c1ccc(C2=Nc3cc(Cl)ccc3OC2)cc1,,-16.9
Nc1c(C(=O)N/N=C/c2ccc(F)cc2)oc2nc(-c3ccccc3)cc(-c3ccco3)c12,6.27 µM (active),
CCN(CC)c1ccc(C=NNc2ccc([N+](=O)[O-])cn2)cc1,1.3 µM (active),
CC[N+](C)(C)c1ccc(/C=C/c2ccncc2)cc1,16.4 µM (active),
Cc1noc(C)c1COc1cccc(C(=O)OCC(=O)N2CC(=O)Nc3ccccc32)c1,5.59 µM (active),
Cc1cc(NC(=O)CSc2nc3c(C)cccc3cc2C#N)no1,4.11 µM (active),
Fc1ccc2nc3[nH]c4ccccc4c3nc2c1,0.396 µM (active),
COCCCNC(=S)N/N=C/c1ccc(OC)cc1,,-8.47
Cc1ccc(N2C(=O)c3cccc4c(N5CCN(C)CC5)ccc(c34)C2=O)c2cccnc12,15.8 µM (active),
O=C(Nc1nnc(-c2ccc3c(c2)CCCC3)o1)c1c(F)cccc1F,,11.9
CC1(C)Cc2ccccc2C2CC(O)C(=O)N21 (configuration not stated),20.6 µM (active),
O=C(NCc1ccco1)C1Cc2c(-c3cccc(F)c3)ccnc2O1 (configuration not stated),5.59 µM (active),
CCCn1nnc(NC(=S)NC(=O)c2ccccc2OC)n1,,9.21
CC[n+]1c(/C=C/N(C)c2ccccc2)oc2ccc(F)cc21,14 µM (active),

Compound,Potency,max response [%]
CC12CC3CC(C)(C1)CC(C(=O)NC(=S)N1CCOCC1)(C3)C2,,-26.4
CCN(CC)c1ccc2cc(-c3nc4sc5c(c4c(=O)[nH]3)CCC(C(C)(C)C)C5)c(=O)oc2c1 (configuration not stated),,48
Cc1ccc(C)c2nc3sc(C(=O)N4CCOCC4)c(N)c3cc12,17.7 µM (active),
CC1CCCCC1NC(=O)/C(C#N)=C/C=C/c1ccccc1[N+](=O)[O-] (configuration not stated),14 µM (active),
Cc1ccc(NC(=O)/C(C#N)=C\c2ccc(-c3ccc(Cl)cc3)o2)c(C)c1,5.8 µM (active),
Cn1c(=O)c2c(nc(NC3CCCC3)n2C)n(C)c1=O,,-1.35
COc1ccc(C)c(Cn2c(-c3nonc3N)nc3ccccc32)c1,3.14 µM (active),
COc1cccc(N2CCN(Cc3nc4scc(-c5ccccc5)c4c(=O)[nH]3)CC2)c1,12.5 µM (active),
NC(=O)c1c(NC(=O)c2ccccc2)sc2c1CCN(Cc1ccccc1)C2,15.8 µM (active),
O=C(NCc1cccnc1)c1cccc(NS(=O)(=O)c2ccc(Br)cc2)c1,4.44 µM (active),
CSc1cccc(NC(=O)c2cc3c(COC(C)=O)cnc(C)c3oc2=O)c1,,2.84
N#C/C(=C\c1ccc(C(=O)O)cc1)c1nc2sc3c(c2c(=O)[nH]1)CCCC3,,-29.5
Nc1cccc(CCc2nc3cc4ccccc4cc3[nH]2)c1,4.98 µM (active),
CC(=O)c1ccc(-c2ccc(C(=O)Nc3nc(-c4ccccn4)cs3)o2)cc1,12.5 µM (active),
COc1ccc(-c2cc3ccccc3oc2=O)cc1NC(=S)NC(=O)c1ccc2c(c1)OCCO2,,-2.77
COc1cc(C(=O)OCC(=O)Nc2ccc(N3CCOCC3)cc2)ccc1OCC(C)C,,8.76
COc1ccc(S(=O)(=O)N2N=C(C)Oc3ccccc3C2=O)cc1,7.9 µM (active),
Cc1noc(C)c1COc1ccc(C(=O)NNC(=O)c2ccccc2F)cc1,8.86 µM (active),
CN(/N=C/c1ccc(N(C)C)cc1)C1=NS(=O)(=O)c2ccccc21,5.59 µM (active),
CC(=O)Oc1cccc(N2C(=O)c3cccc4c([N+](=O)[O-])ccc(c34)C2=O)c1,15.8 µM (active),
COc1ccccc1CCC(=O)Nc1ccc2c(c1)c(=O)n(C)n2Cc1ccc(F)cc1,17.7 µM (active),
COc1ccc(N/C=C2\C(=O)CCc3c2oc2cc(Cl)c(O)c(Cl)c32)cc1,,-5.39
CCOC(=O)c1sc2cc([N+](=O)[O-])cc(SCC(C)C)c2c1N,2.31 µM (active),
Cc1cc(C)c(N2C(=O)CC(Sc3ccccc3N)C2=O)c(C)c1 (configuration not stated),17.7 µM (active),
